Results published in PubChem BioAssay (NCATS).
Inconclusive results are not listed. Values without a mark were called inactive. The call rests on the fitted dose curve; in most records, active means well fitted curve in the direction sought with a large enough effect; inconclusive means small, poorly fitted or top-dose-only effect, or effect the other way, or another doubt; inactive means no such curve, though single readings can be large or run the other way.

Biological target: Transient receptor potential cation channel subfamily V member 1 (Homo sapiens) (UniProt Q8NER1)
Test: HTS Assay for Compounds that Act as Enhancers of the Vanilloid Receptor 1 (AID 488979); further: 0% is about no effect
Details: TRPV1-expressing cells, enhancer of channel activity, stimulated with capsaicin at EC20; series mostly up to 41.7 µM; activity change, positive = enhancement: at the top concentration
From the text: The transient receptor potential ion channel, family V, number 1, (TRPV1) is one of the most important molecular transducers of painful stimuli and a potential target for analgesic drug development. Although recent clinical trials with orthosteric antagonists have not produced a successful drug because of a hyperthermia side effect and their tendency to block thermal noxious pain, this ion channel is undeniably well placed in the pain pathway, and the idea of blocking pain signals before they enter the CNS is an excellent concept and of proven efficacy when TRPV1 agonists are used. We propose a new approach involving allosteric modulation to impose an activity-dependent constraint within the context of inflammation and tissue damage that would alter the responsiveness of the channel in a way that an orthosteric vanilloid antagonist cannot achieve. We believe that the allosteric modulator approach has not been explored for this target.
The main goal of this proposal is to identify additional, new, potent allosteric modulators of TRPV1 that can be used to investigate TRPV1 function. Our recent report provides evidence of proof of concept, but the compounds are just at the edge of utility in terms of potency. […] The question of whether they can be used as analgesic agents is complex, but if suitable compounds are identified then testing for analgesic properties will be conducted.
Upon TRPV1 activation in TRPV1 cells, the channel opens and extracellular cations flow through the channel into the cytosol. A calcium binding dye (Fluo-8) becomes fluorescent when bound to calcium. This dye is pre-loaded into cells and is used as a marker for calcium influx.
The amount of accumulated calcium is precisely quantified using the FDSS kinetic reader and the calcium dye.
For the HTS assay, freshly prepared cells are plated at a density of 2000/well in 3 ul medium in 1536-well plates and cultured overnight at 35.5C. Cells will be loaded with 1 ul of the homogeneous calcium dye (ABD Bioquest) at room temperature for 40 to 90 minutes. Plates will be loaded into the FDSS kinetic reader and a 1 sec / cycle for 10 second baseline signal will be measured. Compound library will then be added with a pintool at 23 nl and measured kinetically for 3 minutes. This portion of the read is considered the agonist portion of the screen. Following the 3 minutes of incubation, an on board pipettor will deliver 1 ul of capsaicin for a final concentration equal to the EC20. Signal will be measured kinetically for an additional 2 minutes. This portion of the read is considered the allosteric enhancer portion of the screen.
The FDSS reader has a standard filter set capable of measuring calcium bound Fluo-8 (ex=480 and em=520 nm).

Transient receptor potential cation channel subfamily V member 1 (Homo sapiens), sequence (Q8NER1 whole entry, looked up): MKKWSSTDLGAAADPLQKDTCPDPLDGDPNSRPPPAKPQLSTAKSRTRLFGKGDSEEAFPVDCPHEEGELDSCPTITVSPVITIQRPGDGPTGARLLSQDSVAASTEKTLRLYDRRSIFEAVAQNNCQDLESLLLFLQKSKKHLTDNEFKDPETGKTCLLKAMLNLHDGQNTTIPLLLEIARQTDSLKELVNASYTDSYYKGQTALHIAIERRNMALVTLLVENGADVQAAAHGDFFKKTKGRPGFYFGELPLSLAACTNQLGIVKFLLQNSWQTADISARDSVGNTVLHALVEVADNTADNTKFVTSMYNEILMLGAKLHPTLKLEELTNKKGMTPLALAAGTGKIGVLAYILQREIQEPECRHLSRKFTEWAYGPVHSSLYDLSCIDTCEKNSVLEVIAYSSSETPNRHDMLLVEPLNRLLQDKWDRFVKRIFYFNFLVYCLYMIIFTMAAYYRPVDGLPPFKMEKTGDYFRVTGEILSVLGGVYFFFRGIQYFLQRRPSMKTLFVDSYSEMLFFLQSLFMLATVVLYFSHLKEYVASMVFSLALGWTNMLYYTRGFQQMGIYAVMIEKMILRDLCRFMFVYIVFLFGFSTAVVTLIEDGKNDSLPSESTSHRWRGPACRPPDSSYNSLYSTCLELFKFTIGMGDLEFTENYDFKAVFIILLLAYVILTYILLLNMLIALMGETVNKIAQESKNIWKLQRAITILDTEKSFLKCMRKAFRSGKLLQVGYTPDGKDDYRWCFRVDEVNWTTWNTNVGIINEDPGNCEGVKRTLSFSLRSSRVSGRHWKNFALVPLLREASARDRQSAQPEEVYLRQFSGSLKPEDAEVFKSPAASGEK

SMILES	activity change, positive = enhancement
CC(C)(C)NCC(O)c1cc(O)cc(O)c1 (stereo not given)	4.7%
CCCCNC(=O)NS(=O)(=O)c1ccc(C)cc1	11.7%
CCN(Cc1ccncc1)C(=O)C(CO)c1ccccc1 (stereo not given)	-4.83%
CC(C)[N+](C)(CCOC(=O)C1c2ccccc2Oc2ccccc21)C(C)C	-1.97%
COC(=O)[C@@H](N)Cc1ccc(O)c(O)c1	4.65%
OCCN1CCN(CCCN2c3ccccc3C=Cc3ccccc32)CC1	28.4%
CC(C)NCC(O)c1cc(O)cc(O)c1 (stereo not given)	9.03%
COCCc1ccc(OCC(O)CNC(C)C)cc1 (stereo not given)	12.4%
C[C@]12CCC(=O)C=C1CC[C@@H]1[C@@H]2CC[C@@]2(C)[C@H]1CC[C@]2(O)C(=O)CO	18.3%
COCCOC(=O)C1=C(C)NC(C)=C(C(=O)OC(C)C)C1c1cccc([N+](=O)[O-])c1 (stereo not given)	-20.9%
FC(F)(F)c1ccccc1-n1ccnc1	8.64%
Cc1ccc(S(=O)(=O)NC(=O)NN2CCCCCC2)cc1	-9.49%
Cc1nc2c([nH]1)c(=O)n(C)c(=O)n2Cc1ccco1	4.59%
NC(Cc1ccc(Cl)cc1)C(=O)O (stereo not given)	8.99%
CN=C(NC#N)NCCSCc1nc[nH]c1C	-2.47%
O=c1[nH]c(=O)n([C@H]2C[C@H](O)[C@@H](CO)O2)cc1Br	-3.21%
CCN(CC)CC(=O)Nc1c(C)cccc1C	-5.68%
CCN1CCC[C@H]1CNC(=O)c1c(O)c(Cl)cc(Cl)c1OC	3.62%
CN/C(=C\[N+](=O)[O-])NCCSCc1ccc(CN(C)C)o1	0.568%
CN1CCN(C2=Nc3ccccc3Oc3ccc(Cl)cc32)CC1	10%

SMILES	activity change, positive = enhancement
C[C@]12C=CC(=O)C=C1CC[C@H]1[C@@H]3C[C@@H](O)[C@](O)(C(=O)CO)[C@@]3(C)C[C@H](O)[C@@]12F	-2.23%
O=C1CC2(CCCC2)CC(=O)N1CCCCN1CCN(c2ncccn2)CC1	-8.12%
CO[C@@]1(NC(=O)CSCC#N)C(=O)N2C(C(=O)O)=C(CSc3nnnn3C)CS[C@@H]21	-1.32%
CC[N+](C)(C)c1cccc(O)c1	2.85%
Nc1ncn([C@@H]2O[C@H](CO)[C@@H](O)[C@H]2O)c(=O)n1	4.43%
CCN1CCc2nc(N)oc2CC1	1.08%
COc1cc2c(cc1OC)-c1cc(=Nc3c(C)cc(C)cc3C)n(C)c(=O)n1CC2	10.9%
N[C@@H](COP(=O)(O)O)C(=O)O	4.91%
CC(=O)OCC1=C(C(=O)O)N2C(=O)[C@@H](NC(=O)Cc3cccs3)[C@H]2SC1	8.01%
CCCN(CCC)C(=O)C(CCC(=O)O)NC(=O)c1ccccc1 (stereo not given)	1.66%
CC1=NS(=O)(=O)c2cc(Cl)ccc2N1	-5.4%
NC(N)=N/N=C/c1c(Cl)cccc1Cl	21.3%
OC(CCN1CCCCC1)(c1ccccc1)C1CCCCC1 (stereo not given)	24%
CCc1c(C)[nH]c2c1C(=O)C(CN1CCOCC1)CC2 (stereo not given)	-2.49%
Cc1scc2c1N(C(=O)CN1CCN(C)CC1)c1ccccc1NC2=O	14.1%
CCN(CC)CCNC(=O)c1cc(S(C)(=O)=O)ccc1OC	7.96%
C(=C\c1ccccc1)/CN1CCN(C(c2ccccc2)c2ccccc2)CC1	-7.98%
CN(C)CCOC(=O)COc1ccc(Cl)cc1	-6.47%
O=C1NCN(c2ccccc2)C12CCN(CCCC(c1ccc(F)cc1)c1ccc(F)cc1)CC2	9.48%
CCCCNc1ccc(C(=O)OCCN(C)C)cc1	5.99%
